Cruzain noTriton – inhibitors of Trypanosoma cruzi cruzain without detergent; purified cruzain, Z-FR-AMC fluorescence, no detergent; 2.3% of 200,000 active; P25779; AID 1476; Potency, µM, for inactives: max response, negative = inhibition, usual class: inhibitors;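 further: plate controls were enzyme without inhibitor for no effect and buffer without enzyme for full effect; nearly all actives have a fitted effect of over 40% in size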
Target sequence (P25779 123-467 limits assumed): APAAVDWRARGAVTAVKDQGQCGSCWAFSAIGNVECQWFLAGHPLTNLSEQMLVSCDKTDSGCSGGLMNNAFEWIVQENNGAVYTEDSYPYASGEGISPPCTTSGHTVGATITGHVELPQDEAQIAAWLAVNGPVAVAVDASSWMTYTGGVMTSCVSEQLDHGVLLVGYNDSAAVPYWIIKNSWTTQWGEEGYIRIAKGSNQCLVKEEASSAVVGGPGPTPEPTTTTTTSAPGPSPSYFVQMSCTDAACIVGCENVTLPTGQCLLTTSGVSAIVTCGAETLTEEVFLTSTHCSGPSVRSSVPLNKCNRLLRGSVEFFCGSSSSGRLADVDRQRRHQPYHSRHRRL
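Purified cruzain at 1.5 nM, pre-incubated 15 min with compound at room temperature in 100 mM sodium acetate pH 5.5, 5 mM DTT, 0.00005% Triton X-100. Reaction started with 2 uM Z-FR-AMC; AMC fluorescence increase over 60 s gives rate.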
Cruzain Triton – cruzain (T. cruzi) inhibition with detergent; purified cruzain, Z-FR-AMC fluorescence, 0.01% Triton; Potency, µM, without a hit: max response, negative = inhibition, most hits filed as inhibitors; 0.43% of 200,000 active; AID 1478;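 further: plate controls were neutral wells for no effect and buffer without enzyme for full effect; nearly all actives have a fitted effect of over 40% in size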
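15 min RT preincubation of 1.5 nM cruzain with compound, then 2 uM Z-FR-AMC added; kinetic AMC fluorescence, 60 s delta. Triton X-100 0.01%, pH 5.5.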
NS1 function inh – inhibitors of influenza NS1 protein function; Potency, µM (highest dose often 46.1 µM), inactives show at the highest dose activity, positive = more growth; 0.4% of 270,000 active; calls by dose curve; further: actives are rising curves; nearly all actives have a fitted effect of over 50% in size
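OD600 was taken as the measure of yeast growth restored by compound in an NS1-expressing S. cerevisiae strain. Cells had been washed out of glucose medium and diluted 1:100 into galactose -URA medium, pH 6.0.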
Numbers without * were called inactive; u = inconclusive; x = not tested or not shown. This is one part of a sample in which hits are shown more often than they occur. Unless noted, the call rests on the fitted dose curve; in most records, active means well fitted curve in the direction sought with a large enough effect; inconclusive means small, poorly fitted or top-dose-only effect, or another doubt; inactive means no such curve, though single readings can be large; an effect the other way counts as inactive or inconclusive. Potency means the concentration at half of the fitted maximal effect.

SMILES	Cruzain noTriton	Cruzain Triton	NS1 function inh
CC(=O)c1sc(N/N=C\c2cccc(Br)c2)nc1C	0.2µM*	13µM*	-24%
Cc1ccc(CCc2nnc(SCC(=O)Nc3ccccc3Cl)n2-c2ccccc2)o1	-13%	-4%	-19%
Cc1ccc(CNC(=O)C(C)n2c(=O)cc(C(F)(F)F)c3c(C)nn(C)c32)cc1 (stereo not given)	4%	1%	x
Cn1c(=O)c2c(SCC(=O)NC3CCCC3)nc(CC(C)(C)C)nc2n(C)c1=O	x	x	9%
Cc1cc(NC(=O)/C(C#N)=C/c2ccc(-c3ccc(SC(F)F)cc3)o2)n(-c2ccccc2)n1	-3%	-2%	0%
CN(C)c1ccc(Sc2nnc(NC(=O)Nc3ccc(Cl)cc3Cl)s2)cc1	10µM*	-4%	5%
Cc1nnc(NC(=O)CSc2nnc(Cc3cccn3C)n2C)s1	-3%	8%	u
Cn1ncc2c(Nc3ccccc3Cl)nc(Nc3ccccc3Cl)nc21	x	x	-2%
Cc1ccc(C(=O)Nc2nc3ccccc3c(=O)s2)cc1	u	2%	6%
COc1ccc2c(c1)Cc1sc(NC(=O)c3cccc(Br)c3)nc1-2	u	-2%	x
O=C(Nc1nc(-c2cccs2)c(-c2cccs2)s1)C1(c2ccccc2)CC1	10µM*	-1%	16%
C=CCC(C)(NCc1ccccc1)c1ccco1 (stereo not given)	6%	8%	-6%
CCCC(C)c1nnc(NC(=O)CCS(=O)(=O)c2ccccc2)s1 (stereo not given)	x	x	0%
COC(=O)C(C(C)=O)C(NC(=O)OC(C)(C)C)c1ccccc1 (stereo not given)	14%	2%	x
CC1OC(O[C@H]2CC[C@]3(C)C4C=C[C@]56OC[C@@]7(CC[C@@H](C)[C@H](C)C75)[C@H](O)C[C@@]6(C)[C@]4(C)CC[C@H]3C2(C)C)C(OC2OC(CO)C(O)C(O)C2OC2OCC(O)C(O)C2O)C(O)C1O (stereo not given in full)	x	x	-67%
CCn1cc2nc(SCc3cccc(C(F)(F)F)c3)n(Cc3ccc(C)cc3)c(=O)c2n1	11%	-3%	x
COc1cc2c(cc1NC(=O)COC(=O)[C@@H](NC(=O)c1ccccc1)C(C)C)oc1ccccc12	32µM*	-9%	-16%
NC(=O)c1c(N)sc2c1CCCCC2	25µM*	-21%	-31%
COc1ccc(/C=C(\NC(=O)c2ccc(OC)cc2)C(=O)Nc2ccc(C(=O)O)cc2)cc1	x	x	1%
O=C(NCC1CCN(C(=O)c2ccc([N+](=O)[O-])cc2)CC1)c1ccc([N+](=O)[O-])cc1	x	x	-4%
COc1cccc(-n2c(SCC(=O)Nc3c(C)cc(C)cc3C)nc3c([nH]c4ccccc43)c2=O)c1	-24%	-1%	x
CSc1ccc(C(=S)N2CCN(C)CC2)cc1	11%	3%	-6%
CC(C)(C)c1ccccc1NC(=O)c1ccco1	-4%	1%	-3%
COc1ccc(-c2[nH]ncc2C(=O)NCc2ccccc2OC)cc1	8%	1%	x
S=c1[nH]c2ccc3ccccc3c2[nH]1	x	x	-63%
SMILES	Cruzain noTriton	Cruzain Triton	NS1 function inh
CC1(C)CC2CC(C)(CN2S(=O)(=O)c2ccc(C(=O)Nc3cc(S(=O)(=O)N4CCOCC4)ccc3Cl)cc2)C1 (stereo not given)	3%	0%	u
Cc1nc(-c2cccc(S(=O)(=O)N3CCCCC3)c2)cs1	x	x	-7%
CCc1ccc(OCC(=O)N(Cc2ccco2)Cc2ccccc2Cl)cc1	-24%	-12%	x
COc1ccc(-c2nn3c(=O)cc(CN4CCN(C(=O)/C=C/c5ccccc5)CC4)nc3s2)cc1	-4%	0%	x
Cc1ccc(-c2nc(CN(C)C3CCOC3)c(C)o2)s1 (stereo not given)	x	x	0%
Cc1ccc(S(=O)(=O)CC(=O)Nc2nc3c(C)cc(C)cc3s2)cc1	13µM*	-7%	x
CC(NC(=O)C(C(=O)c1cccc([N+](=O)[O-])c1)n1cc(Cl)ccc1=O)c1ccccc1 (stereo not given)	0%	-4%	4%
Cc1ccc(Nc2sc(C(=O)c3ccccc3)c(N)c2S(=O)(=O)c2ccccc2)cc1Cl	4µM*	-5%	x
CCOC(=O)c1ccc(NC(=O)C2COc3ccccc3O2)cc1 (stereo not given)	x	x	-51%
COc1ccc(NS(=O)(=O)c2cc(Cl)ccc2Cl)cc1S(=O)(=O)N1CCCCC1	x	x	0%
O=C(COC(=O)Cc1ccccc1F)Nc1ccc(F)cc1F	x	x	0%
COc1cc(C2C=C(Nc3ccccc3)C(=O)N2c2ccccc2)ccc1O (stereo not given)	17%	-6%	u
Cc1c(C)n(Cc2ccccc2)c2ccc(C(=O)N3CCN(c4ccc(F)cc4)CC3)cc12	32µM*	-1%	x
CCOC(=O)C1CCN(C(=O)CCS(=O)(=O)Cc2ccccc2)CC1	x	x	2%
Cc1ccccc1-n1nc2c(c1NC(=O)/C=C\c1ccc3c(c1)OCO3)CSC2	u	u	20%
Cc1ccc2nc(N3C(=O)C(O)=C(C(=O)c4cc5ccccc5o4)C3c3cccs3)sc2c1 (stereo not given)	9%	16µM*	0%
COC(=O)c1c(NC(=O)CSc2ncnc3c2cnn3-c2ccccc2Cl)sc2c1CCCC2	3.2µM*	-6%	0%
O=C(Cn1cc([N+](=O)[O-])cn1)NCc1ccco1	x	x	-3%
COc1ccc(C(=O)NCC2(c3ccccc3)CCCC2)c(OC)c1	x	x	-5%
Cc1cc(NC(=O)CSc2nc3ccccc3s2)no1	32µM*	1%	-11%
Cc1cccc(-c2noc(CN(C(=O)c3c(-c4ccccc4Cl)noc3C)C(C)C)n2)c1	-4%	-3%	-45%
C=Cc1ccc(CN2C(=O)c3ccccc3Sc3ccc(C(=O)OCc4ccco4)cc32)cc1	13µM*	-2%	x
COc1ccc(CCNC(=O)CCc2nc3sc4c(c3c(=O)[nH]2)CCCC4)cc1	x	x	1%
CC(C)(C)OC(=O)N[C@@H](Cc1ccccc1)c1nnc(S(=O)(=O)Cc2cccc(F)c2)o1	20µM*	13µM*	-165%
CN1CCN(C(=O)c2cnn3c(C(F)(F)F)cc(-c4cccs4)nc23)CC1	-12%	-7%	5%
SMILES	Cruzain noTriton	Cruzain Triton	NS1 function inh
CC1C(=O)Nc2ccc(S(=O)(=O)N3CCCCC3)cc2NC1=O (stereo not given)	1%	-4%	x
Cc1[nH]c2ccc(F)cc2c1CCN1C(=O)OC(C)(C)C1(C)O (stereo not given)	x	x	-5%
C=CCCC(=O)Nc1nc(C)c(-c2csc(Nc3cc(Cl)ccc3OC)n2)s1	16µM*	-4%	28%
CC(=O)Nc1ccc(OC(=O)c2cc3cc(Br)cc(Br)c3oc2=O)cc1	20µM*	-1%	-22%
Cc1ccc(NC(=O)/C=C/c2ccc([N+](=O)[O-])s2)cc1	32µM*	1%	-14%
O=C(N/N=C/c1cc([N+](=O)[O-])ccc1O)c1cccc2cc[nH]c12	x	x	-30%
CC1=NC(Nc2nc(C)c3ccccc3n2)=NC(C)(C)C1	16µM*	20µM*	-6%
NC(=S)N/N=C/C=C/c1ccccc1	16µM*	25µM*	-22%
NC(Cc1c[nH]c2ccccc12)C(=O)NCC(=O)O (stereo not given)	10%	4%	x
COc1ccc(CN(Cc2cccnc2)S(=O)(=O)c2ccc(-n3cnnn3)c(OC)c2)cc1	x	x	-5%
O=C(CNC(=O)C(c1ccccc1)c1ccccc1)OCC(=O)c1cccs1	13µM*	20µM*	-7%
O=C(c1cnccn1)N(c1ccccc1)C1(C(=O)NC2CCCC2)CCCCC1	11%	9%	-4%
COc1ccc(NC(=O)Cn2c(=O)n(Cc3ccco3)c(=O)c3sc4ccccc4c32)cc1Cl	25µM*	-13%	x
CC1=CC(C)C2(CO)COC(c3ccc(O)cc3)C1C2C (stereo not given)	x	x	1%

High-throughput results from PubChem.
